# Assay results: PubChem BioAssay (Tox21)
# Values joined by “and” are separate entries in the source; they are usually repeats but may differ in a detail not shown here. Identical values can stand only once. Inconclusive results are not listed. Entries that show only a call come without a potency. Active and inactive are the calls of the source. The call rests on the fitted dose curve; in most records, active means well fitted cell-killing curve with a large enough effect in the repeat runs; inconclusive means weak or mixed curves, or effect the other way; inactive means flat fitted curve, though single readings scatter.
# Assay: qHTS RealTime-Glo MT Cell Viability Assay in HepG2 cells - 40 hour (AID 1224870); further: nearly all actives have a fitted effect of over 50% in size
# Conditions: RealTime-Glo luminescence; series mostly up to 76.8 µM
# Procedure, shortened: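 Real-time viability: cells seeded at 600 per well together with NanoLuc and cell-permeant prosubstrate, compounds added after 5 h incubation. Luminescence tracked at 0, 8, 16, 24, 32 and 40 h of exposure.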
# Potency means the concentration at half of the fitted maximal effect.
row,Structure (SMILES),Potency
1,Brc1ccc(Oc2ccc(Br)cc2Br)c(Br)c1,inactive
2,CC[C@H](C)[C@H]1O[C@]2(C=C[C@@H]1C)C[C@@H]1C[C@@H](C/C=C(\C)[C@@H](O[C@H]3C[C@H](OC)[C@@H](O[C@H]4C[C@H](OC)[C@@H](NC)[C@H](C)O4)[C@H](C)O3)[C@@H](C)/C=C/C=C3\CO[C@@H]4[C@H](O)C(C)=C[C@@H](C(=O)O1)[C@]34O)O2,9.77 µM (active)
3,CSC(=O)c1c(C(F)F)nc(C(F)(F)F)c(C(=O)SC)c1CC(C)C,inactive
4,Oc1cc(Cl)cc(Cl)c1,inactive
5,CNC(C)(C)Cc1ccccc1,inactive
6,CC(C)[C@@H](Nc1ccc(C(F)(F)F)cc1Cl)C(=O)OC(C#N)c1cccc(Oc2ccccc2)c1 (stereo partly drawn),inactive
7,Cc1ccc([N+](=O)[O-])[c]2c1[O][Hg]2,3.01 µM (active)
8,CC(C)N(C(=O)SC/C(Cl)=C/Cl)C(C)C,inactive
9,C[C@]12CC[C@H]3[C@@H](CCC4=CC(=O)CC[C@@H]43)[C@@H]1CC[C@@H]2OC(=O)CCc1ccco1,inactive
10,CNC(=O)O/N=C(\C)C(C)S(C)(=O)=O (stereo not drawn),inactive
11,CC1(C)[C@H](/C=C2\CCSC2=O)[C@@H]1C(=O)OCc1coc(Cc2ccccc2)c1,inactive
12,Fc1ccc(C(OCCN2CCN(CCCc3ccccc3)CC2)c2ccc(F)cc2)cc1,26.8 µM (active)
13,CN(C)c1ccc(N)cc1,inactive
14,CC(C)C(Nc1ccc(C(F)(F)F)cc1Cl)C(=O)OC(C#N)c1cccc(Oc2ccccc2)c1 (stereo not drawn),inactive
15,N#CSCc1ccccc1,inactive
16,Cc1cccc(Cc2cnc[nH]2)c1C,inactive
17,CN(C)C(=S)SSC(=S)N(C)C,54.2 µM (active) and 219 nM (active) and 169 nM (active)
18,c1csc(-c2ccc(-c3cccs3)s2)c1,inactive
19,COP(=S)(NC(C)C)Oc1ccc(C)cc1[N+](=O)[O-] (stereo not drawn),inactive

row,Structure (SMILES),Potency
1,CCC1(CC)C(=O)N=C(O)NC1=O,inactive
2,CC(=O)C(Cl)C(=O)N(C)C (stereo not drawn),inactive
3,CCOC(=O)CCN(SN(C)C(=O)Oc1cccc2c1OC(C)(C)C2)C(C)C,inactive
4,COc1nc(C)nc(NC(=O)NS(=O)(=O)c2ccccc2Cl)n1,inactive
5,c1ccc2nc(N3CCNCC3)ccc2c1,inactive
6,CCOP(=S)(OCC)Oc1cc(C)nc(N(CC)CC)n1,inactive
7,CC1CCCC1,inactive
8,COc1ccc2c(c1OC)C(=O)O[C@@H]2[C@H]1c2cc3c(cc2CCN1C)OCO3,inactive
9,CN/C(=N\[N+](=O)[O-])NCc1cnc(Cl)s1,inactive
10,CCOP(=O)(Sc1ccccc1)Sc1ccccc1,inactive
11,CCOC(=O)Cc1ccccc1,inactive
12,CNC(=O)Oc1cc(C)cc(C(C)C)c1,inactive
13,O=c1c2ccccc2c(=O)c2c1cc(Cl)c1[nH]c3c([nH]c12)c(Cl)cc1c(=O)c2ccccc2c(=O)c13,inactive
14,CCOP(=S)(OCC)SC(CCl)N1C(=O)c2ccccc2C1=O (stereo not drawn),inactive
15,ClC1=C(Cl)[C@]2(Cl)[C@H]3[C@H]([C@@H]4C=C[C@H]3C4)[C@@]1(Cl)C2(Cl)Cl,inactive
16,[O]=[Cr][O][Cr]=[O],inactive
17,O=Cc1ccccc1,inactive
18,Cc1ccc(C)c2ccccc12,inactive
19,CCNc1nc(NC(C)C(C)C)nc(SC)n1 (stereo not drawn),inactive
